Bioassay records as filed in PubChem.
The list is not random: actives were taken first. Their share in the collection is about 2.9%.
IP6K1 inhibitor: inhibitors of human IP6K1. activity change, % (series mostly up to about 58 µM). IP6K1 kinase, ADP-Glo luminescence, 2 h; active compounds read low. 0.81% of 140,000 active. AID 1645851. Q92551; in the data active = activity change below about -25%
Target sequence (Q92551 whole entry, looked up): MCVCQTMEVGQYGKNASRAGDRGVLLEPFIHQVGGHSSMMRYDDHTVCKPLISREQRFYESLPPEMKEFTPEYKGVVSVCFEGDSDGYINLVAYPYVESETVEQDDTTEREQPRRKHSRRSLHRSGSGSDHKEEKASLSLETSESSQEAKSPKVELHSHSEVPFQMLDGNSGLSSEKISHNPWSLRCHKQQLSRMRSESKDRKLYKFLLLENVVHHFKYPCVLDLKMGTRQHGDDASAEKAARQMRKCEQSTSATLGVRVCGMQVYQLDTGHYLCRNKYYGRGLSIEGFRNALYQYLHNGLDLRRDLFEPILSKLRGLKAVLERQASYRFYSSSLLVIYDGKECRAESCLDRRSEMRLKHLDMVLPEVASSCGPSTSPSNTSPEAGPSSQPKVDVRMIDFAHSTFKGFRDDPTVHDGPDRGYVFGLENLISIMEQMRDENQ
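ADP-Glo luminescence measures ADP made by human IP6K1 during a 2 h RT reaction with ATP/IP6 (mix at 1.3 mM/130 uM); top library doses 57.5 and 19.1 uM final.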
SNCA viab count: cell viability loss counter-screen; HEK-293-SNCA-luc viability, GF-AFC fluorescence, 24 h; Potency, µM (doses to about 57.1 µM), most hits filed as cytotoxic; 0.12% of 150,000 active; note: nearly all actives have a fitted effect of over 30% in size
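HEK-293-SNCA-luc cells (1500/well) plated 24 h, then exposed 24 h to a dilution series; GF-AFC added 30 min at 37C, fluorescence 405/540 nm; normalised to medium-only and DMSO wells, Hill fit.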
SNCA expr inhib: inhibitors of alpha-synuclein (SNCA) gene expression; HEK-293 SNCA-luciferase knock-in, luminescence, 24 h; Potency, µM (titrated, usually from 57.2 µM), actives largely listed as inhibitors; 0.17% of 140,000 active; note: nearly all actives have a fitted effect of over 45% in size
KDM5B inh: blocks human KDM5B histone demethylase activity | KDM5B demethylase, FDH-coupled NADH fluorescence (FDH is formaldehyde dehydrogenase) | Potency, µM (titrated, usually from 57.7 µM), usual class: inhibitors | 2.6% of 220,000 active | AID 1347165; note: nearly all actives have a fitted effect of over 70% in size
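Inhibition is measured as reduced NADH fluorescence generation from FDH coupling to formaldehyde release. Truncated KDM5BΔAP at 200 nM final acts on H3K4me3 peptide (12.5 µM in substrate mix) in pH 7.5 HEPES buffer with Tween-20, 30 min, room temperature.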
A number is an active result; – = inactive; ? = inconclusive; · = no result shown. Unless noted, calls come from the whole dose curve; as a rule, active = well fitted curve in the direction sought with a large enough effect; inconclusive = small, poorly fitted or top-dose-only effect, or another doubt; inactive = no such curve, though single readings can be large; an effect the other way counts as inactive or inconclusive.

SMILES	IP6K1 inhibitor	SNCA viab count	SNCA expr inhib	KDM5B inh
CSCC(=O)N1C[C@@H]2C[C@H](C1)c1c(-c3ccc(SC)cc3)ccc(=O)n1C2	–	–	–	–
O=C(c1ccc2c(c1)OC(F)(F)O2)N1CCC(C(=O)O)(c2ccccc2)CC1	–	–	–	–
CC(=O)Nc1ccc(S(=O)(=O)NC[C@H]2C[C@@H]3CCN2C[C@@H]3c2cc(-c3ccccc3Br)nc(C)n2)cc1	–	–	–	–
O=C(Nc1ccccc1)Nc1ccc2n(c1=O)C[C@H]1C[C@@H]2CN(C(=O)c2ccccc2)C1	–	–	–	?
COc1ccc(C(=O)NC[C@H]2C[C@@H]3CCN2C[C@@H]3c2cc(-c3ccc(N(C)C)cc3)nc(C)n2)cc1	–	–	?	28µM
COc1ccccc1C(=O)N1[C@H]2CC[C@@H]1c1cnc(C)nc1C2	–	–	–	–
CN1CCN(C(=O)Cc2c[nH]c3ncc(-c4ccccc4F)cc23)CC1	–	–	–	35µM
CC(C)NC(=O)OC[C@H]1C[C@@H]2CCN1C[C@@H]2c1cc(-c2ccc(F)cc2)nn1C	–	–	–	–
Cc1nc(-c2cccs2)cc([C@H]2CN3CC[C@H]2C[C@@H]3CNC(=O)N2CCOCC2)n1	–	–	–	?
O=C(O)C1=NOC2CN(Cc3cccnc3)CC12 (stereo not given)	–	–	–	40µM
O=C(c1cnccn1)N1C[C@@H]2C[C@H](C1)c1ccc(-c3cccc(C(F)(F)F)c3)c(=O)n1C2	–	–	–	18µM
O=C(NC1CCCCC1)N1C[C@@H]2C[C@H](C1)c1c(/C=C/c3ccc(Cl)cc3)ccc(=O)n1C2	–	–	–	–
O=C(O)C(=O)N1C[C@@H]2C[C@H](C1)c1ccc(NS(=O)(=O)c3ccccc3)c(=O)n1C2	–	–	–	?
CC[C@H]1CN2CC[C@H]1C[C@@H]2COC(=O)Nc1ccc(C(C)(C)C)cc1	–	–	–	28.2µM
CN1CCN(/N=C/c2c(O)n(Cc3ccc(F)cc3)c(=O)[nH]c2=O)CC1	·	·	·	–
CN1CCN(C(=O)Cc2c[nH]c3ncc(-c4ccc(F)c(Cl)c4)cc23)CC1	–	–	–	39.8µM
C=CCN1CCN(C(=O)Cc2ccc(Br)cc2)CC1	·	·	·	–
CN(C)CCc1c[nH]c2ccc(O)cc12	–	–	–	·
CC(C)(O)C=CC(=O)[C@](C)(O)[C@H]1[C@H](O)C[C@]2(C)[C@@H]3CC=C4[C@@H](C=C(O)C(=O)C4(C)C)[C@]3(C)C(=O)C[C@@]12C	·	?	14µM	·
CN1CCN(C(=O)Cc2ccc(Cl)cc2Cl)CC1	·	·	·	–
O=C1CO[C@H]2CN(Cc3ncc[nH]3)C[C@H]2N1Cc1cccnc1	–	–	–	25µM
O=C(C1CCCCC1)N1C[C@@H]2C[C@H](C1)c1ccc(C3CCCCC3)c(=O)n1C2	–	–	–	?
COCCn1c(C)cc(C(=O)N2[C@H]3CC[C@@H]2c2cnc(-c4ccc(F)cc4)nc2C3)c1C	–	?	25µM	–
Cc1ccc(CN2CC[C@H]3CC[C@@H](C2)N3)s1	–	–	–	–
O=c1c(-c2cccs2)ccc2n1C[C@H]1C[C@@H]2CN(C2CCOCC2)C1	–	?	–	35µM
SMILES	IP6K1 inhibitor	SNCA viab count	SNCA expr inhib	KDM5B inh
COc1ccccc1-c1cc([C@H]2CN3CC[C@H]2C[C@@H]3CNS(=O)(=O)c2ccc(NC(C)=O)cc2)nc(C)n1	–	–	–	31.6µM
CC(=O)c1cccc(NC(=O)NC[C@H]2C[C@@H]3CCN2C[C@@H]3c2cc(-c3ccc(F)cc3)nc(C)n2)c1	–	–	–	–
CN1CCCCC1Cn1cc(C(=O)c2cc([N+](=O)[O-])ccc2I)c2ccccc21 (stereo not given)	–	24µM	·	·
COc1ccc(-c2cc([C@H]3CN4CC[C@H]3C[C@@H]4CNC(=O)C(C)(C)C)nc(C)n2)cc1OC	–	–	–	31.6µM
Cc1nc(-c2ccc(N(C)C)cc2)cc([C@H]2CN3CC[C@H]2C[C@@H]3COC(=O)NC(C)C)n1	–	–	–	28µM
COc1ccccc1-c1cc([C@H]2CN3CC[C@H]2C[C@@H]3COC(=O)NC(C)C)nc(C)n1	–	–	?	39.8µM
Cn1cc(-c2cnc3[nH]cc(CC(=O)N4CCN(Cc5ccccc5)CC4)c3c2)cn1	–	–	–	28.2µM
CC1=C(O)C(=O)C=C2C1=CC=C1[C@@]2(C)CC[C@@]2(C)[C@@H]3C[C@](C)(C(=O)O)CC[C@]3(C)CC[C@]12C	·	22µM	7.6µM	·
